Results from PubChem BioAssay (EPA / NIEHS).
“And” between values parts separate entries of the source, which are not always exact repeats. Identical values can stand only once. The source holds several records for some structures; these can differ, active in one and inactive in another. The source made the active and inactive calls. Rule for the calls: active = hit-call score of the fitted dose curve at least 0.9, where 1 is the maximum; inactive = score below 0.9.

assay: ATG_BRE_CIS: Attagene CIS-FACTORIAL HepG2 Assay for human Bone Morphogenetic Protein (BMP) Response Element (BRE) (AID 2282933); conditions: HepG2 BMP response element reporter, Attagene transcription factor profiling; actives raise or lower the signal
Description: ATG_CIS is a cell-based, multiplexed-readout assay that uses HepG2, a human liver cell line, with measurements taken at 24 hours after chemical dosing in a 24-well plate.ATG_BRE_CIS is one of 52 assay component(s) measured or calculated from the ATG_CIS assay. It is designed to make measurements of mRNA induction, a form of inducible reporter, as detected with fluorescence intensity signals by Reverse transcription polymerase chain reaction (RT-PCR) and Capillary electrophoresis technology.Data from the assay component ATG_BRE_CIS was analyzed into 1 assay endpoint. This assay endpoint, ATG_BRE_CIS, was analyzed with bidirectional fitting relative to DMSO as the negative control and baseline of activity. Using a type of inducible reporter, measures of mRNA for gain or loss-of-signal activity can be used to understand the reporter gene at the transcription factor-level as they relate to the gene SMAD1. Furthermore, this assay endpoint can be referred to as a primary readout, because this assay has produced multiple assay endpoints where this one serves a reporter gene function. To generalize the intended target to other relatable targets, this assay endpoint is annotated to the dna binding intended target family, where the subfamily is Smad protein.
Human liver HepG2 cells are transiently transfected with multiple reporter transcription units (MRTUs) in 6-well plates using FuGene 6 reagent (Roche; 3 ml FuGene/1 mg DNA). The MRTU constructs are regulated by a cis-regulating element (promoter). […] A major difference between the CIS and TRANS system is that in CIS activities of endogenous TFs are measured, whereas the TRANS assay evaluates changes in activities of exogenous, chimeric NR-Gal4 proteins. […] At the end of 24 hour incubation, total RNA was isolated using TriZol reagent (Invitrogen). The isolated RNA is then reverse-transcribed using oligo(dT) primer and Mo-MLV reverse transcriptase (Invitrogen) with DNAse I (Ambion) treatment for 30 min. The one-tenth of the produced cDNA was amplified by PCR using Taq DNA polymerase (Invitrogen) and two reporter sequence-specific primers. The PCR products were fluorescently labeled by primer extension with 6-arboxyfluorescein (6-FAM) 5'-labeled reporter sequence-specific primer (2 min at 95 C, 20 s at 68 C and 10 min at 72 C) and these products were digested with 5U of HpaI (New England Biolabs) for 2h at 37 C. The fragments were purified using Qiaquick PCR columns (Qiagen), analyzed on an ABI 3130xL genetic analyzer (Applied Biosystems) with peak positions identified by using a set of X-rhodamine (ROX)-labeled MapMarker1000 molecular weight standards (BioVentures). The raw capillary electrophoresis data was processed using Attagraph software (Attagene).

| SMILES | outcome | AC50 |
| --- | --- | --- |
| CCCCC(CC)COC(=O)c1ccccc1C(=O)O (stereo not given) | inactive | – |
| CCOC(=O)C(C)Oc1ccc(Oc2cnc3cc(Cl)ccc3n2)cc1 (stereo not given) | inactive | – |
| O=C(O)c1ccccc1 | inactive | – |
| CCCCC(CC)CN1C(=O)C2C3C=CC(C3)C2C1=O (stereo not given) | – | 45.3 µM (active) |
| CCCCOC(=O)[C@@H](C)Oc1ccc(Oc2ccc(C(F)(F)F)cn2)cc1 | inactive | – |
| CCCN(CCC)C(=O)SCC | inactive | – |
| O=C(c1ccc(O)cc1O)c1ccc(O)cc1O | inactive | – |
| CCOC(=O)C(C)Oc1ccc(Oc2nc3ccc(Cl)cc3o2)cc1 (stereo not given) | inactive | – |
| CC1(C)C(C=C(Cl)Cl)C1C(=O)OCc1cccc(Oc2ccccc2)c1 (stereo not given) | inactive | – |
| CCOC(=O)COc1cc(-n2ncc(C(F)(F)F)c(C)c2=O)c(F)cc1Cl | inactive | – |
| COC(=O)c1ccc(CNS(C)(=O)=O)cc1S(=O)(=O)NC(=O)Nc1nc(OC)cc(OC)n1 | inactive | – |
| COCCO | inactive | – |
| CC(=O)[C@H]1CC[C@H]2[C@@H]3CCC4=CC(=O)CC[C@]4(C)[C@H]3CC[C@]12C | – | 33.4 µM (active) and 24.3 µM (active) and 33.7 µM (active) |
| c1ccc(Nc2ccccc2)cc1 | inactive | 16.6 µM (active) |
| O=C(O)C1(C(=O)Nc2ccc(Cl)cc2Cl)CC1 | inactive | – |
| CCOC(=O)NCCOc1ccc(Oc2ccccc2)cc1 | – | 27.9 µM (active) |
| CCOC(=O)c1ccc(O)cc1 | inactive | 166 µM (active) |
| CCN(CC)C(=O)c1cccc(C)c1 | inactive | – |
| S=C([S-])NCCNC(=S)[S-].[Mn+2] | inactive | – |

| SMILES | outcome | AC50 |
| --- | --- | --- |
| Oc1ccc(C(c2ccc(O)cc2)C(Cl)(Cl)Cl)cc1 | inactive | – |
| C=CCOC(Cn1ccnc1)c1ccc(Cl)cc1Cl (stereo not given) | – | 33.7 µM (active) |
| CCCCCOC(=O)COc1cc(N2C(=O)C3=C(CCCC3)C2=O)c(F)cc1Cl | inactive | – |
| CCCCOCCOCCOCc1cc2c(cc1CCC)OCO2 | inactive | – |
| O=C(Nc1ccc([N+](=O)[O-])cc1Cl)c1cc(Cl)ccc1O | – | 0.652 µM (active) |
| c1ccc2[nH]c(-c3cscn3)nc2c1 | inactive | – |
| COc1nc(C)nc(NC(=O)NS(=O)(=O)c2ccccc2OCCCl)n1 | inactive | – |
| COC(=O)c1cccc(C)c1S(=O)(=O)NC(=O)Nc1nc(OCC(F)(F)F)nc(N(C)C)n1 | inactive | – |
| C#CCOC(=O)[C@@H](C)Oc1ccc(Oc2ncc(Cl)cc2F)cc1 | inactive | – |
| CCCN(CCC)c1c([N+](=O)[O-])cc(C(F)(F)F)c(N)c1[N+](=O)[O-] | – | 36.1 µM (active) |
| COC(=O)c1ccccc1C(=O)O | inactive | – |
| CSC(=O)c1cccc2nnsc12 | inactive | – |
| N[C@@H](Cc1cc(I)c(Oc2ccc(O)c(I)c2)c(I)c1)C(=O)O | inactive | – |
| COC(=O)c1ccc(I)cc1S(=O)(=O)NC(=O)Nc1nc(C)nc(OC)n1 | inactive | – |
| OB(O)O | inactive | – |
| CCC(C)OC(=O)N1CCCCC1CCO (stereo not given) | inactive | – |
| CCCCCCC(C)OC(=O)COc1nc(F)c(Cl)c(N)c1Cl (stereo not given) | inactive | – |
| CC(=O)S[C@@H]1CC2=CC(=O)CC[C@]2(C)[C@H]2CC[C@@]3(C)[C@@H](CC[C@@]34CCC(=O)O4)[C@H]12 | inactive | 70.9 µM (active) and 152 µM (active) |
